Data reported in PubChem BioAssay (NCI).
Compounds without any hit were thinned out: in the full panel of roughly 83,000, 20% have a hit.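 Cells were grown in 96-well plates and exposed to the test compound at a single concentration for 48 hours; results are reported as percent growth, with values below 10 considered active.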 Values without a mark were called inactive. Active and inactive are the calls of the source.

Assays:
Experiment in all cases: NCI-60 one-dose screen, 48 h (100 = growth as untreated, 0 = no growth, -100 = all killed)
Conditions in all cases: 10 µM unless noted
[1] = test system: NCI-H23 lung
[2] = test system: NCI-H226 lung
[3] = test system: NCI-H322M lung
[4] = test system: HOP-62 NSCLC
[5] = test system: NCI-H460 lung
[6] = test system: HOP-92 NSCLC
[7] = test system: NCI-H522 lung
[8] = test system: A549/ATCC NSCLC
[9] = test system: 786-0 renal
[10] = test system: COLO 205 colon
[11] = test system: DU-145 prostate
[12] = test system: K-562 leukemia
[13] = test system: MALME-3M melanoma
[14] = test system: MDA-MB-231 breast
[15] = test system: RXF 393 renal
[16] = test system: SF-268 CNS
[17] = test system: SF-295 CNS
[18] = test system: SF-539 CNS
[19] = test system: UACC-257 melanoma
[20] = test system: M14 melanoma

Cn1cc(C(=O)c2nc(-c3c[nH]c4ccc(F)cc34)no2)c2cc(F)ccc21
growth [1]: 88% | growth [2]: 69.5% | growth [3]: 93.6% | growth [4]: 91.2% | growth [5]: 96.4% | growth [6]: 85.5% | growth [7]: 80.1% | growth [8]: 104% | growth [9]: 103% | growth [10]: 94.5% | growth [11]: 101% | growth [12]: 66.1% | growth [13]: 87.3% | growth [14]: 108% | growth [15]: 108% | growth [16]: 96% | growth [17]: 98% | growth [18]: 95.1% | growth [19]: 99.2% | growth [20]: 97%

COc1cc(/C=C/C(=O)c2ccc(O)c(CN3CCN(c4cc5c(cc4F)c(=O)c(C(=O)O)cn5C4CC4)CC3)c2)cc(OC)c1OC
growth [1]: 42.8% | growth [2]: 76.9% | growth [3]: 30% | growth [4]: 72.3% | growth [5]: 34.8% | growth [6]: 81.2% | growth [7]: 27.6% | growth [8]: 43.1% | growth [9]: 49.8% | growth [10]: 106% | growth [11]: 24.6% | growth [12]: 10.6% | growth [13]: 74.3% | growth [14]: 76.7% | growth [15]: 28.1% | growth [16]: 54.9% | growth [17]: 86.5% | growth [18]: 49.6% | growth [19]: 64.5% | growth [20]: 48.8%

CCOC(=O)c1c(CN2CCN(C)CC2)nc2ccc(Cl)cc2c1-c1ccccc1
growth [1]: 74.7% | growth [2]: 103% | growth [3]: 108% | growth [4]: 70.8% | growth [5]: 59.5% | growth [6]: 30.8% | growth [7]: 65.8% | growth [8]: 67.2% | growth [9]: 57.5% | growth [10]: 97% | growth [11]: 85.7% | growth [12]: 11.7% | growth [13]: 38.6% | growth [14]: 70.7% | growth [15]: 42.9% | growth [16]: 77.9% | growth [17]: 28.8% | growth [18]: 61.9% | growth [19]: -38% (active) | growth [20]: -24.5% (active)

Cc1ccc(OC(=O)c2ccc(Cl)cc2)cc1
growth [1]: 99.2% | growth [2]: 97.3% | growth [3]: 98.2% | growth [4]: 84.5% | growth [5]: 111% | growth [6]: 100% | growth [7]: 76.1% | growth [8]: 98.4% | growth [9]: 90.2% | growth [10]: 112% | growth [11]: 112% | growth [12]: 96.6% | growth [13]: 101% | growth [14]: 81.7% | growth [15]: 109% | growth [16]: 45.2% | growth [17]: 93.3% | growth [18]: 95% | growth [19]: 102% | growth [20]: 102%

CCOC(=O)c1sc2nc(-c3cccc(OC)c3)nc(N3CCOCC3)c2c1C
growth [1]: 93.5% | growth [2]: 79.5% | growth [3]: 94.4% | growth [4]: 110% | growth [5]: 101% | growth [6]: 80.3% | growth [7]: 85.8% | growth [8]: 84% | growth [9]: 92.8% | growth [10]: 108% | growth [11]: 101% | growth [12]: 97.2% | growth [13]: 117% | growth [14]: 95% | growth [15]: 95.6% | growth [16]: 88.4% | growth [17]: 99.5% | growth [18]: 98.8% | growth [19]: 115% | growth [20]: 120%

C=C(C)[C@@H]1CC[C@]2(C(=O)OC)CC[C@]3(C)[C@H](CC[C@@H]4[C@@]5(C)C/C(=C/c6cccc(I)c6)C(=O)C(C)(C)[C@@H]5CC[C@]43C)[C@@H]12
growth [1]: 91.4% | growth [2]: 94.2% | growth [3]: 97.3% | growth [4]: 88% | growth [5]: 101% | growth [6]: 100% | growth [7]: 89% | growth [8]: 101% | growth [9]: 95.3% | growth [10]: 125% | growth [11]: 113% | growth [12]: 96.9% | growth [13]: 91.6% | growth [14]: 98.4% | growth [15]: 88.1% | growth [16]: 95.1% | growth [17]: 97.6% | growth [18]: 91.7% | growth [19]: 107% | growth [20]: 103%

CCN(CC)CCCCNc1c2ccc(Cl)cc2nc2ccc(OC)cc12
growth [1]: -42.8% (active) | growth [2]: -53.7% (active) | growth [3]: -30.4% (active) | growth [4]: 2.75% (active) | growth [5]: -23.8% (active) | growth [6]: -30.7% (active) | growth [7]: -37.4% (active) | growth [8]: 9.02% (active) | growth [9]: -16.6% (active) | growth [10]: -52% (active) | growth [11]: -2.29% (active) | growth [12]: -19% (active) | growth [13]: -65.6% (active) | growth [14]: -52.4% (active) | growth [15]: -61% (active) | growth [16]: -23.1% (active) | growth [17]: -58.7% (active) | growth [18]: -83% (active) | growth [19]: -37.1% (active) | growth [20]: -71.3% (active)
